# CYP2C9 inh – blockers of cytochrome P450 2C9 activity – biochemical, luminescence, ADME assay, primary screen; inhibition, % at 5 µM; 96,000 tested, 20% active; CYP2C9 Supersomes, luciferin-H conversion; P11712;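 active = blocking of liver enzyme CYP2C9 beyond about 50% at 5 µM, limit read from the data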
# CYP2C19 inhib – blockers of cytochrome P450 2C19 activity – biochemical, luminescence, ADME assay, primary screen. P33261. inhibition, % at 5 µM. 96,000 tested, 21% active. CYP2C19 Supersomes, luciferin-H EGE luminescence, 30 min;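 active = CYP2C19 inhibition above a set limit at 5 µM in the primary screen, cut at about 50% in these data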;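 also: plate controls were negative control wells for no effect and 2.5 mM tranylcypromine positive control for full effect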
# CYP2C9 activ – human CYP2C9 activators, primary screen, biochemical, luminescence | Cytochrome P450 2C9 (Homo sapiens), P11712 | recombinant CYP2C9, luciferin-H conversion; stronger effect = higher value; factor 1 = untreated enzyme, 0 = blocked | activation factor at 5 µM | 96,000 tested, 1.4% active | AID 1024, 2008;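 active = activation factor of 2 or more for CYP2C9 at a 5 µM dose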;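 also: 0 = sulfaphenazole-blocked wells and 1 = vehicle-only wells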
# Cav32 inh – Cav3.2 calcium influx blockers – cell-based, Fluo-4 calcium fluorescence, FDSS, MLSMR library, primary screen; Voltage-dependent T-type calcium channel subunit alpha-1H (Homo sapiens), O95180; Cav3.2-expressing cells; stronger effect = lower value; B-score at 10 µM; 100,000 tested, 4% active; AID 449739, 2010;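 active = single-dose well whose peak fluorescence ratio is a statistical outlier from its plate by either plate-standardised score or position-corrected B-score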
# CYP2C19 act – human CYP2C19 activators, primary screen, biochemical, luminescence | Cytochrome P450 2C19 (Homo sapiens), P33261 | recombinant CYP2C19, luciferin-H EGE luminescence; stronger effect = higher value; 0 = fully inhibited enzyme, 1 = untreated enzyme | activation factor at 5 µM | 96,000 tested, under 10 active | AID 1025, 2008;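 active = activation factor of at least 2 at 5 µM in the primary screen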;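 also: 0 = wells with 2.5 mM tranylcypromine and 1 = vehicle-only wells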
# Pyk2 oligo antag – antagonists of Pyk2 self-association, primary screen, Q293 cells, FERM NanoBiT luminescence, HTS. z-score (the deposit names both 25 µM and 10 µM). AID 1347419, 2020. stronger effect = lower value. 99,000 tested, 0.83% active;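 active = Z-score of -3 or lower, scaled per plate to the spread of control and sample wells; inactive = z-score above -3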;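 also: negative z-score means lost luminescence so less FERM oligomerization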
# * marks the source's active call; other numbers are inactive results; nt = no result given. Compounds with a hit are over-represented: about 27% of the library has one in this group of screens.
SMILES,CYP2C9 inh,CYP2C19 inhib,CYP2C9 activ,Cav32 inh,CYP2C19 act,Pyk2 oligo antag
CCC1=NC(c2ccccc2OC)N(O)C1(C)C (stereo not drawn),-6,-1,1.1,0.7,1,1.9
O=C(Nc1ccccc1N1CCCC1)c1ccc(Br)o1,53*,57*,0.5,-1.9,0.4,0.02
Cn1c(C(=O)Nc2ccc3c(c2)OCCO3)cc2sccc21,-35,25,1.4,-1.2,0.7,-1.8
S=c1[nH]nc(COc2ccccc2)n1C1CCCCC1,34,60*,0.7,0.059,0.4,-0.59
CCCCOc1ccc(OCCCC)c2c1NC1(N2)C(=O)N(C(C)=O)c2ccccc21,24,53*,0.8,-1.6,0.5,-1.8
O=C(/C=C/c1ccc2c(c1)OCO2)NCCSCc1cccc(Cl)c1,43,25,0.6,nt,0.7,nt
Nc1ncnc2nc(Sc3ccc(Cl)cc3)[nH]c12,27,22,0.7,0.58,0.8,0.76
C#CCOc1ccc(Cl)cc1/C=N/O,45,51*,0.6,0.041,0.5,-0.89
CCC(C)NC(=O)Cn1c(=O)n(CCCCC(=O)NCc2ccco2)c(=O)c2ccccc21 (stereo not drawn),27,21,0.7,nt,0.8,0.6
Cc1cccc(C)c1NC(=O)CSc1nnc(-c2ccoc2C)n1C,-1,32,1,0.13,0.7,-0.84
CC1CCN(CC(=O)NC(=O)NCc2ccccc2)CC1,nt,nt,nt,nt,nt,0.97
Cc1ccc(-c2cc(-c3ccc(Cl)cc3)c(C#N)c(N)n2)o1,57*,75*,0.4,-1.6,0.2,-0.54
Fc1ccc(-c2nc3c(Cl)cc(C(F)(F)F)cn3c2Cl)cc1,7,23,0.9,nt,0.8,1.2
O=C(NCC(=O)N(Cc1ccco1)C(C(=O)NC1CCCC1)c1cccnc1)c1cccs1 (stereo not drawn),86*,17,0.1,0.17,0.8,0.11
COC(=O)c1ccc(C2NC(C(=O)O)CS2)cc1 (stereo not drawn),40,2,0.6,0.21,1,0.91
C=C1CCN([C@@H](C)C(=O)NCc2ccc(Cl)cc2)S(=O)(=O)c2ccccc21,nt,nt,nt,-0.85,nt,nt
Cc1ccc(S(=O)(=O)N2CCN(Cc3cc(C(C)C)ccc3O)CC2)cc1,51*,28,0.5,-2.8,0.7,-1.4
CN1CCc2c(C#N)c(N3CCCCC3)nc(N3CCOCC3)c2C1,nt,nt,nt,-0.12,nt,nt
O=C(c1ccco1)N1CCN(S(=O)(=O)c2cccc(C(F)(F)F)c2)CC1,71*,83*,0.3,-0.0025,0.2,-0.2
CN(C(=O)Cn1nnc(-c2cccc(C(F)(F)F)c2)n1)C1CCCCC1,-79,9,1.8,-0.86,0.9,-0.26
CNC(=O)C1=C(C)Nc2nc3ccccc3n2C1c1cccc(OC)c1 (stereo not drawn),-4,18,1,1.1,0.8,nt
CCCCN(Cc1ccccc1)S(=O)(=O)c1cc(Br)cc2c1N(C(C)=O)C(C)C2 (stereo not drawn),95*,38,0.1,-3.3*,0.6,-2.4
COc1ccccc1CN1[C@@H](CC(C)=O)c2cc(C(F)(F)F)ccc2S1(=O)=O,nt,nt,nt,-0.0045,nt,nt
CCS(=O)(=O)Nc1ccc(Cc2ccc(NS(=O)(=O)CC)cc2)cc1,87*,70*,0.1,-0.36,0.3,-0.06
COc1ccccc1NC(=O)CSc1nnc(COc2ccc(Cl)cc2)n1Cc1ccco1,23,21,0.8,-2.5,0.8,-0.15
SMILES,CYP2C9 inh,CYP2C19 inhib,CYP2C9 activ,Cav32 inh,CYP2C19 act,Pyk2 oligo antag
CSC(=NC#N)N1CCN(c2ccc(Cl)cc2)CC1,43,86*,0.6,-0.39,0.1,0.05
NC(=O)C[C@@H]1N[C@]2(C(=O)Nc3ccccc32)[C@@H]2C(=O)N(c3cc(C(F)(F)F)ccc3Cl)C(=O)[C@H]12,25,24,0.7,0.64,0.8,-0.13
CCSc1cc(C2C(C(=O)OC)=C(C)NC3=C2C(=O)CCC3)c(C)o1 (stereo not drawn),23,25,0.8,-0.29,0.7,-0.15
Cc1ccc(-c2noc(-c3ccccc3C(=O)N3CCN(C)CC3)n2)cc1,22,-1,0.8,-0.84,1,-0.94
COc1ccc(C(C)(C)C)cc1NC(=O)Nc1ccc2c(c1)OCO2,nt,nt,nt,nt,nt,-0.97
NS(=O)(=O)c1ccc(CCNC(=O)CCC2COc3ccccc3O2)cc1 (stereo not drawn),nt,nt,nt,-0.03,nt,1.1
O=S(=O)(NCC1OCCc2ccccc21)c1ccc(S(=O)(=O)N2CCOCC2)cc1 (stereo not drawn),1,11,1,-0.069,0.9,1.4
CC(Sc1nnc(-c2cccs2)n1-c1ccccc1)C(=O)NCc1ccc2c(c1)OCO2 (stereo not drawn),93*,75*,0.1,-0.16,0.3,-1.8
O=C(NC1CCCCC1)C(c1ccc2ncccc2c1)N(Cc1ccc(F)cc1)C(=O)c1cccs1 (stereo not drawn),84*,66*,0.2,nt,0.3,-3.9*
CCC1CCCCN1c1nc(-c2ccncc2)nc2ccccc12 (stereo not drawn),100*,99*,0,-2.1,0,-0.52
CN(C)c1ccc(/C=C/c2cc[n+](C)cc2)cc1,0,0,1,-1.4,1,-1.6
COc1cc(CNCCc2ccccc2)ccc1OCC(=O)NC(C)(C)C,36,14,0.6,-0.064,0.9,0.88
CCN(CC)c1ccc(C2C(C(=O)OC(C)C)C(=O)CC(C)(O)C2C(=O)OC(C)C)cc1 (stereo not drawn),6,21,0.9,-5.7*,0.8,-0.57
CCc1nc(SCC(=O)NNC(=O)C2CCCCC2)c2ccccc2n1,-81,-4,1.8,0.3,1,-0.26
O=S(=O)(C(=CNc1ccccc1)S(=O)(=O)c1ccccc1)c1ccccc1,nt,nt,nt,nt,nt,-0.43
Cc1ccc2cc(CN(CCCO)S(=O)(=O)c3cccc4nsnc34)c(=O)[nH]c2c1,100*,1,0,nt,1,-0.97
Cc1c(Cl)c([N+](=O)[O-])nn1CC(=O)NC(C)C1CC2CCC1C2 (stereo not drawn),24,59*,0.8,-8.2*,0.4,0.94
OC(COCc1cccs1)CN1CCN(c2ccccn2)CC1 (stereo not drawn),-10,0,1.1,-0.69,1,0.05
COC(=O)C1=C(C(C)=O)C(c2ccc(C(=O)OC)cc2)n2nnnc2N1 (stereo not drawn),83*,12,0.2,0.44,0.9,-0.43
COc1c(F)c(F)c(C(=O)Nc2ccccc2N2CCN(C(=O)C(C)C)CC2)c(F)c1F,78*,61*,0.2,0.079,0.4,0.32
Cc1nc(N)sc1N=Nc1ccc(Br)cc1,37,33,0.6,nt,0.7,-0.62

# Screening results (PubChem)
